Data taken from PubChem BioAssay.
Activity calls are given as the source filed them. Unless noted, no rule for the calls is given here.

How the values were obtained:
[1] = system: Wnt5a (protein binding on small-molecule microarray); assay: Wnt5a binders on small-molecule microarray, primary screen, biophysical, 635/667 nm fluorescence (AID 1142); details: 635 nm fluorescence, higher = more signal;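 also: fluorescence read at 667 nm with signal to noise per printed feature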
[2] = cell viability in Huh7 cells, primary screen, cytotoxicity control for HCV replication inhibitor project, CellTiter-Glo luminescence, basal, 48 h (AID 1143); details: Huh7 HCV replicon, higher = more signal, called active from +8 up or from −8 down;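 also: Huh7 hepatoma cells carrying a hepatitis C replication reporter with no stimulus; test concentration not given here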
[3] = P. aeruginosa biofilm formation inhibitors, primary screen, PAO1 strain, BacTiter-Glo luminescence, LB-PBS (AID 1144); details: 12 h, higher = more signal
[4] = CREB reporter modulators without forskolin, primary screen, cell-based, PC12, CRE-LacZ reporter, unstimulated (AID 1145); details: no forskolin, luminescence, 4.5 h, higher = more signal, called active from +8 up or from −8 down
[5] = CREB reporter modulators under forskolin, primary screen, cell-based, PC12, CRE-LacZ reporter, forskolin-stimulated (AID 1146); details: luminescence, 4.5 h, higher = more signal, called active from +8 up or from −8 down;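 also: PC12 cells with 6xCRE LacZ reporter stimulated by forskolin 10 µM; beta-galactosidase reporter signal reflecting CREB driven transcription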
[6] = biological target: Streptavidin (Streptomyces avidinii) (UniProt P22629); assay: streptavidin binders on small-molecule microarray, primary screen, artefact control for SMM compound annotation, biophysical, 635/667 nm fluorescence (AID 1147); details: streptavidin binding, higher = more signal;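 also: signal reflects streptavidin binding to arrayed compounds as a control protein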
Sequence of Streptavidin (Streptomyces avidinii) (P22629 whole entry, looked up): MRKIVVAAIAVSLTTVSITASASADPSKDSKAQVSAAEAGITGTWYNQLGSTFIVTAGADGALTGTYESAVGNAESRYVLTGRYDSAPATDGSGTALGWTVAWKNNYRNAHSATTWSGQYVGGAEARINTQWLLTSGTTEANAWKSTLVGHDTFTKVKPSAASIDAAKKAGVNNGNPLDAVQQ

[7] = small-molecule binders of probe aInhba, primary screen, biochemical, small-molecule microarray, 635/667 nm fluorescence (AID 1148); details: higher = more signal;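 also: score merges 667nm spot fluorescence with signal-to-noise for antibody binding to printed compounds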
Torsin-1A (Homo sapiens) [8] = biological target: Torsin-1A (Homo sapiens) (UniProt O14656); assay: torsin A binders from cell lysate, primary screen, small-molecule microarray, wild-type, 635/667 nm (AID 1149); details: COS7 hTOR1A-WT lysate, 635 nm fluorescence, higher = more signal
Sequence of Torsin-1A (Homo sapiens) (O14656 whole entry, looked up): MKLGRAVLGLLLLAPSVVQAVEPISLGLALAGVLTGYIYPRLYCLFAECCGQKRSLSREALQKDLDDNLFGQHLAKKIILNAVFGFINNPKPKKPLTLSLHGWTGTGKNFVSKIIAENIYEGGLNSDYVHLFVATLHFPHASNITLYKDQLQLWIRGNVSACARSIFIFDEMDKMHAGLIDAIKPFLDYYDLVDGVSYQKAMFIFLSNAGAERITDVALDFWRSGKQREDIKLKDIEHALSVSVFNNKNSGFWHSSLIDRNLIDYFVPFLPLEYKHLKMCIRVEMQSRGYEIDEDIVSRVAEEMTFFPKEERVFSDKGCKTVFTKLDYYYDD

Torsin-1A (Homo sapiens) [9] = biological target: Torsin-1A (Homo sapiens) (UniProt O14656); assay: small-molecule binders of mutant TOR1A in lysate, primary screen, cell lysate, small-molecule microarray, COS7 lysate, 635/667 nm fluorescence (AID 1150); details: COS7 hTOR1A mutant lysate, 635 nm fluorescence, higher = more signal;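 also: score pools 667 nm emission and signal to noise measuring lysate protein binding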
[10] = system: Sonic hedgehog protein (Shh); assay: small-molecule binders of Shh protein, primary screen, biochemical, small-molecule microarray, 635/667 nm fluorescence (AID 1151); details: small-molecule microarray binding, 635 nm fluorescence; higher = more signal;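 also: Shh protein binding to compounds spotted on small-molecule microarray slides; score combines spot fluorescence intensity with signal-to-noise across triplicate slides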
[11] = E. coli DRC41 culture turbidity changes, primary screen, E. coli filamentation inducer project, strain DRC41, OD650, 48 h (AID 1152);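 also: E. coli MC1000 strain DRC41 lacking acrAB efflux pump and sulA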; details: E. coli DRC41 (acrAB sulA), higher = more signal, called active from +8 up or from −8 down
[12] = small-molecule binders of probe aLefty1, primary screen, biochemical, small-molecule microarray, 635/667 nm fluorescence (AID 1153); details: higher = more signal;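 also: score merges spot fluorescence with signal-to-noise ratio from the scanned slide images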
[13] = PSAC antagonists in infected red cells, primary screen, cell-based, P. falciparum Indochina, OD700, 1 h (AID 1154); details: P. falciparum Indochina infected RBC osmotic lysis, higher = more signal, called active from +8 up or from −8 down
[14] = PSAC antagonists in infected red cells, primary screen, cell-based, P. falciparum Indochina, OD700, 2 h (AID 1155);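 also: lysis reports solute entry through the parasite surface anion channel PSAC; channel blockers reduce lysis of infected cells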; details: P. falciparum Indochina infected erythrocytes, osmotic lysis OD700; higher = more signal, called active from +8 up or from −8 down
[15] = osmotic lysis modulators in infected erythrocytes, primary screen, PSAC antagonist project, cell-based, P. falciparum Indochina, OD700, 3 h (AID 1156); details: higher = more signal, called active from +8 up or from −8 down
[16] = PSAC antagonists in infected red cells, primary screen, cell-based, P. falciparum Indochina, OD700, 18 h (AID 1157); details: P. falciparum Indochina infected erythrocytes, osmotic lysis OD700, 18 h; higher = more signal, called active from +8 up or from −8 down
[17] = modulators of S6 phosphorylation in cells, primary screen, cell-based, A549, cytoblot, luminescence, serum-stimulated (AID 1158); details: A549 phospho-S6 cytoblot, 5 h, higher = more signal;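 also: serum-stimulated A549 lung adenocarcinoma cells; signal is phosphorylated S6 detected by cytoblot immunostaining with HRP secondary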
[18] = biological target: NADPH oxidase 2 (Homo sapiens) (UniProt P04839); assay: NOX2-dependent H2O2 signal modulators, primary screen, NOX inhibitor project, cell-based, HEK293-NOX2, PMA-stimulated, Amplex Red fluorescence (AID 1159); details: 45 min, higher = more signal, called active from +8 up or from −8 down; also: test concentration not given here
Sequence of NADPH oxidase 2 (Homo sapiens) (P04839 whole entry, looked up): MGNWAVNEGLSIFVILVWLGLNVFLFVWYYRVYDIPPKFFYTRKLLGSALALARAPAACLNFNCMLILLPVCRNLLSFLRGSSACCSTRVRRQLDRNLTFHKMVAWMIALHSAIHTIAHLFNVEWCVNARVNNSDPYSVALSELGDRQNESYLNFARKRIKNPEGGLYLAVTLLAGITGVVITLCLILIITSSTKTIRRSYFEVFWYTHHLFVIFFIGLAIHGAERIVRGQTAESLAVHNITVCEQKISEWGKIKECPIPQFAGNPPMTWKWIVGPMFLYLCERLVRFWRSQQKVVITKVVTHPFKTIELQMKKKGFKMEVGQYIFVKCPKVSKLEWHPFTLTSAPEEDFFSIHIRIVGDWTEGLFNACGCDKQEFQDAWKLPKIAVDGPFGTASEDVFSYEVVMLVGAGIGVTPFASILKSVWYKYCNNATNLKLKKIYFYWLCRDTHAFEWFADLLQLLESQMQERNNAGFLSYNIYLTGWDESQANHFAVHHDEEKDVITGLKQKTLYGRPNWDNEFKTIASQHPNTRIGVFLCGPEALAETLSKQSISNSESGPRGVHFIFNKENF

[19] = biological target: NADPH oxidase 4 (Homo sapiens) (UniProt Q9NPH5); assay: NOX4-dependent H2O2 signal modulators, primary screen, NOX inhibitor project, cell-based, HEK293-NOX4, tetracycline-induced, Amplex Red fluorescence (AID 1160); details: 45 min, higher = more signal, called active from +8 up or from −8 down
Sequence of NADPH oxidase 4 (Homo sapiens) (Q9NPH5 whole entry, looked up): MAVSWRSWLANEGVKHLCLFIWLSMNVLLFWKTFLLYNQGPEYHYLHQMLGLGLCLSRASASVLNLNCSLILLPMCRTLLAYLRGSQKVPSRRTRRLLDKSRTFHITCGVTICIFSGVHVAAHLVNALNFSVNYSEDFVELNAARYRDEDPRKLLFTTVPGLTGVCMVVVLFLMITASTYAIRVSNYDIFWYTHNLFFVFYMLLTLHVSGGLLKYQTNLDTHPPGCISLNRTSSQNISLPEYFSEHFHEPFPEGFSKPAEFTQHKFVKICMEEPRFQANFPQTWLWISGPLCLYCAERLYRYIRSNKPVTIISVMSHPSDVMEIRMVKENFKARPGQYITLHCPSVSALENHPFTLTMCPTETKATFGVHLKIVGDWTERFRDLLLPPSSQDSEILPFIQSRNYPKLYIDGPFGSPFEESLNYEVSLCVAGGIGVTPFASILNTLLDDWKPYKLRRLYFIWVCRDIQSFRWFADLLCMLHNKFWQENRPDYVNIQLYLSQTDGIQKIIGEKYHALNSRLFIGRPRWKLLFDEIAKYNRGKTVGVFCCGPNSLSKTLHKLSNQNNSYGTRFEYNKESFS

[20] = biological target: NADPH oxidase 5 (Homo sapiens) (UniProt Q96PH1); assay: NOX5-dependent H2O2 signal modulators, primary screen, NOX inhibitor project, cell-based, HEK293-NOX5, Amplex Red fluorescence (AID 1161); details: HEK293-NOX5, ionomycin, 45 min, higher = more signal
Sequence of NADPH oxidase 5 (Homo sapiens) (Q96PH1 whole entry, looked up): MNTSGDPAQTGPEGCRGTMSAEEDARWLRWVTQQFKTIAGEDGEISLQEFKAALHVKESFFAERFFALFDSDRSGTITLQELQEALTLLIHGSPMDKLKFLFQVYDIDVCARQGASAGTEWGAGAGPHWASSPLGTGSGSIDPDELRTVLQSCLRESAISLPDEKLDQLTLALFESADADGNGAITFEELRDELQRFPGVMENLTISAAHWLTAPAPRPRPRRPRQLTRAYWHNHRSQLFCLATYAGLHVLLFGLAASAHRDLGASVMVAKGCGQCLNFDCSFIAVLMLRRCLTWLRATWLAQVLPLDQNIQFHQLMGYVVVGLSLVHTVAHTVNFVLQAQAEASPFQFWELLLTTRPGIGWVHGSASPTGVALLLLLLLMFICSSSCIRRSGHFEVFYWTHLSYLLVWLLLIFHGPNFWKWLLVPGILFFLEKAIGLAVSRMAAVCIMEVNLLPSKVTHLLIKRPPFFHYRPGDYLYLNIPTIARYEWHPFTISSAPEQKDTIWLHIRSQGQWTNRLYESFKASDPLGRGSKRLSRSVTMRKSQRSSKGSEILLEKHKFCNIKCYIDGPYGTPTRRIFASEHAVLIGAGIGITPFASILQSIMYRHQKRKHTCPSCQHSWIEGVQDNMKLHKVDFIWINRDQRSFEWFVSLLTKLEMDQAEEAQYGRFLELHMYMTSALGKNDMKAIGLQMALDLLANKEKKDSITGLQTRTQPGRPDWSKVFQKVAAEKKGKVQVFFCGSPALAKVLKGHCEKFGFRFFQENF

SMILES	composite z-score [1]	z-score [2]	z-score [3]	z-score [4]	z-score [5]	composite z-score [6]	composite z-score [7]	composite z-score (Torsin-1A (Homo sapiens) [8])	composite z-score (Torsin-1A (Homo sapiens) [9])	composite z-score [10]	z-score [11]	composite z-score [12]	z-score [13]	z-score [14]	z-score [15]	z-score [16]	z-score [17]	z-score [18]	z-score [19]	z-score [20]
C=CC1(C(=O)OC)CC=C(C(=O)OC)CC1 (stereo not given)	0.181	-1.3 (inactive)	0.132 (inactive)	0.332 (inactive)	0.0857 (inactive)	0.596	-0.154	0.226	0.823	0.434	0.2 (inactive)	0.0262	0.655 (inactive)	-0.87 (inactive)	-1.3 (inactive)	-1.96 (inactive)	0.674	0.379 (inactive)	-0.389 (inactive)	-0.0703
[N-]=[N+]=NCc1ccccc1[C@@H]1OC(c2ccc(OCCCO)cc2)=N[C@]1(Cc1ccccc1)C(N)=O	0.601	-1.72 (inactive)	-1.85 (inactive)	-1.19 (inactive)	-2.1 (inactive)	2.03	0.228	0.162	-0.106	-0.315	-0.451 (inactive)	0.0429	21.9 (active)	4.7 (inactive)	2.64 (inactive)	1.03 (inactive)	0.929	-2.06 (inactive)	0.76 (inactive)	-2.22
COCCOC(=O)N1C(=O)[C@@]2(c3cc(C#Cc4ccc(OC)cc4)ccc31)[C@H](c1ccc(O)cc1)N1[C@H](c3ccccc3)[C@H](c3ccccc3)OC(=O)[C@H]1[C@@H]2C(=O)N1CCc2cc(OC)c(OC)cc2C1	0.164	-1.93 (inactive)	-1.57 (inactive)	-1.42 (inactive)	-0.397 (inactive)	1.25	0.0317	0.807	0.964	0.643	0.892 (inactive)	0.134	1.92 (inactive)	1.19 (inactive)	0.401 (inactive)	0.827 (inactive)	0.035	0.478 (inactive)	0.398 (inactive)	1.08
C[N+](C)(C)CCCCNC(=O)[C@H]1C[C@H]2C(=O)N3CCC[C@H]3C(=O)N2[C@H]1c1cccc(OCCO)c1	0.0504	0.254 (inactive)	-0.148 (inactive)	-0.667 (inactive)	-0.359 (inactive)	-0.704	0.0569	-0.215	0.678	2	0.364 (inactive)	0.0861	3.34 (inactive)	0.503 (inactive)	-0.78 (inactive)	0.277 (inactive)	-0.555	-1.52 (inactive)	0.00366 (inactive)	-1.41
NC(=O)NCC#Cc1ccc2c(c1)[C@]1(C(=O)N2)[C@H](C(=O)Nc2nc3ccccc3s2)[C@H]2C(=O)O[C@H](c3ccccc3)[C@H](c3ccccc3)N2[C@@H]1c1ccccc1OCCO	0.436	-4.58 (inactive)	-1.22 (inactive)	0.0776 (inactive)	-0.327 (inactive)	2.4	0.105	-0.3	0.0607	2.04	1.07 (inactive)	1.33	1.39 (inactive)	0.831 (inactive)	1.18 (inactive)	-0.247 (inactive)	1.76	0.643 (inactive)	-0.228 (inactive)	-3.4
C=CCOC(=O)[C@H]1[C@@H]2C(=O)O[C@@H](c3ccccc3)[C@@H](c3ccccc3)N2[C@@H](c2ccc(OCCOC(=O)[C@H]3C[C@H]4C(=O)N[C@@H](CCCCN(C)C)C(=O)N4[C@H]3c3ccc(O)cc3)cc2)[C@]12C(=O)Nc1ccc(I)cc12	0.0259	-0.264 (inactive)	0.549 (inactive)	-0.268 (inactive)	0.259 (inactive)	1.23	0.135	1.94	1.33	1.96	-0.635 (inactive)	0.461	5.21 (inactive)	1.13 (inactive)	-0.286 (inactive)	0.522 (inactive)	-0.236	2.18 (inactive)	1.06 (inactive)	1.72
COc1cc(Br)cc(C(O)C2C=CC3C(=O)N(C)C(=O)C3N2N2CCCCC2)c1OC (stereo not given)	-0.274	0.4 (inactive)	-0.311 (inactive)	0.822 (inactive)	0.641 (inactive)	-0.39	-0.016	0.167	0.0369	-1.49	-1.8 (inactive)	0.152	0.712 (inactive)	1.27 (inactive)	0.126 (inactive)	1.17 (inactive)	-1.45	0.524 (inactive)	-3.5 (inactive)	-0.637
C=CCN1C(=O)[C@]2(O[C@H](CCn3cc([C@H](O)c4ccccc4)nn3)[C@@H]([Si](C)(C)c3ccc(OC)cc3)[C@@H]2C)c2cc(N3CCC3=O)ccc21	0.979	-4.37 (inactive)	-0.549 (inactive)	2.37 (inactive)	-0.229 (inactive)	-0.0806	0.481	0.279	0.398	2.08	0.894 (inactive)	0.188	3.76 (inactive)	1.05 (inactive)	2.62 (inactive)	0.721 (inactive)	2.02	0.632 (inactive)	-0.709 (inactive)	-1.74
O=C1C[C@@](C(=O)NC2CC2)(c2ccc([N+](=O)[O-])cc2)[C@@H](c2ccc(CO)cc2I)N1C1CCCCC1	0.693	-3.54 (inactive)	-0.691 (inactive)	0.495 (inactive)	0.714 (inactive)	1.38	0.0785	0.207	0.461	2.09	-0.178 (inactive)	-0.034	16.5 (active)	2.28 (inactive)	3.03 (inactive)	0.797 (inactive)	-0.552	1.37 (inactive)	0.666 (inactive)	2.04
